Screens deposited in PubChem BioAssay by National Center for Advancing Translational Sciences (NCATS).
HT1080 IDH1KD tx: HT-1080 IDH1 knockdown cell toxicity (counter line); HT-1080 IDH1 knockdown viability, ATP luminescence, 48 h; Potency, µM (titrated, usually from 46.1 µM), inactives show at the top dose activity, negative = toxicity, actives largely listed as cytotoxic; 2% of 360,000 active; AID 686971;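 note: 0% = DMSO wells and -100% = cell-free medium wells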
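Luminescent ATP read-out (CellTiter-Glo, 10 min at room temperature) after 48 h compound exposure at 37 °C gave viability of IDH1-knockdown HT-1080 cells. Activity was normalised to DMSO and cell-free wells, then fitted as concentration-response curves.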
HT1080NT lethal: kills 2HG-producing HT-1080-NT fibrosarcoma cells | Potency, µM (top dose mostly 46.1 µM), for inactives: top-dose activity, negative = less viability, actives largely listed as cytotoxic | 1.6% of 360,000 active | HT-1080-NT fibrosarcoma viability, CellTiter-Glo ATP luminescence, 48 h;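 note: NT is the 2HG producing partner of a matched IDH1 knockdown line; 0% = DMSO-treated cells and -100% = media-only wells without cells; nearly all actives have a fitted effect of over 55% in size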
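HT-1080-NT fibrosarcoma cells (2HG-overproducing), 750 cells/well in RPMI with 5% FBS, dosed after 2 h and incubated 48 h at 37C. CellTiter-Glo luminescence normalized to DMSO and no-cell wells; concentration-response curves fitted and classed.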
TGFb inhibitor: blocks TGF-b signaling; HepG2 CAGA-GFP TGF-b/SMAD3 reporter, GFP fluorescence, 18 h; TGF-beta stimulated, 500 pg/mL final; Potency, µM (titrated, usually from 46.1 µM), without a hit: at the top dose activity, negative = inhibition, most hits filed as inhibitors; 1.2% of 410,000 active; AID 588855; note: % is set by controls: 0 for no effect and ±100 for the full control effect; nearly all actives have a fitted effect of over 65% in size
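Smad-responsive CAGA-GFP expression was quantified in HEPG2 cells exposed to compounds and 500 pg/mL final TGF-beta for 18 h at 37 degrees C; unstimulated wells defined full inhibition.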
HepG2 tox: kills HepG2 cells in TGF-b inhibitor counter-screen; HepG2 CAGA-GFP viability, ATP luminescence, 18 h; Potency, µM (doses to about 46.1 µM), inactives show at the highest dose activity change, negative = cytotoxicity, actives largely listed as cytotoxic; 0.76% of 410,000 active
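CellTiter-Glo luminescence gave cytotoxicity after 18 hours at 37 degrees C. The cells were HepG2 CAGA-GFP in 1% FBS DMEM, stimulated with 500 pg/mL TGF-beta after compound addition. %Activity was normalised to no-cell wells (complete cell-killing) and DMSO (no toxicity), and curves were fitted and classified.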
KB-V1 MDR tox: kills drug-selected multidrug resistant KB-V1 cells | Potency, µM (top dose mostly 46.1 µM), actives largely listed as cytotoxic | AID 1347076 | KB-V1 MDR cells viability, CellTiter-Glo, 72 h | 3.4% of 400,000 active; note: % is set by controls: 0 for no effect and ±100 for the full control effect; nearly all actives have a fitted effect of over 60% in size
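In this primary screen, KB-V1 cells overexpressing P-gp are incubated with library compounds (lowest to highest concentration) for 72 h at 37 degrees C before a luminescent ATP viability read.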
KB-3-1 tox: kills parental KB-3-1 adenocarcinoma cells; 1.4% of 400,000 active; KB-3-1 viability, CellTiter-Glo ATP luminescence, 72 h; Potency, µM (top dose mostly 46.1 µM), most hits filed as cytotoxic; AID 1347075; note: % is set by controls: 0 for no effect and ±100 for the full control effect; nearly all actives have a fitted effect of over 60% in size
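KB-3-1 cells, DMEM (no phenol red) + 10% FBS; compound by pin transfer, 72 h, 37 °C. Readout: CellTiter-Glo luminescence after 10 min. Data normalized, curve-fitted.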
An asterisk follows results filed as active; i = inactive; u = inconclusive; x = not tested or not shown. A selection: hits, their analogues and other compounds. The true share with any hit is near 6.6%. Calls come from the whole dose curve; as a rule, active = well fitted curve in the direction sought with a large enough effect; inconclusive = small, poorly fitted or top-dose-only effect, or another doubt; inactive = no such curve, though single readings can be large; an effect the other way counts as inactive or inconclusive. Potency is the fitted concentration of half-maximal effect.

SMILES | HT1080 IDH1KD tx | HT1080NT lethal | TGFb inhibitor | HepG2 tox | KB-V1 MDR tox | KB-3-1 tox
Cc1c(-c2ccc(Br)cc2)nc2ccccn12 | -20% | u | -1% | -30% | 21µM* | i
COc1ccc(N2CCN(C(=O)CN3C(=O)NC(C)(c4ccc5ccccc5c4)C3=O)CC2)cc1 (centres undefined) | -29% | -14% | -30% | -7% | 2.3µM* | 23µM*
COCCCNC(=O)c1ccc(Cn2c(=O)c3ccccc3n(CC(N)=O)c2=O)cc1 | x | x | -5% | -4% | u | u
CN(Cc1ccccc1)c1ccc(/C=C/c2sc3ccccc3[n+]2C)cc1 | x | x | 3.2µM* | -34% | i | u
CCn1c(CSCc2ccc(C)cc2)nnc1SCC(=O)N1CCN(c2ccccc2)CC1 | u | -4% | u | -11% | i | i
CCOC(=O)c1cc2c(=O)n3ccccc3nc2n(CCCOC)c1=NC(=O)C(C)(C)C | 20% | 20% | 4% | -15% | i | u
OCC1OC(Oc2cccc3ccccc23)C(O)C(O)C1O (centres undefined) | -5% | -6% | -1% | 13% | i | i
Cc1nc2ccccc2n1CCc1nc2c3ccccc3nc(SCc3ccccc3F)n2n1 | x | x | -2% | -3% | i | i
CCN(CC)C(=O)c1sc2c(c1C)c(=O)n(-c1ccc(Cl)c(Cl)c1)c(=O)n2Cc1cc(=O)n2ccccc2n1 | x | x | -8% | -25% | i | i
CCN1C(=O)C(O)(C2COC(C)(C)CC2=O)c2cc(Br)ccc21 (centres undefined) | u | 16µM* | u | -40% | i | i
COc1cccc(/C=C/C(=O)c2ccc3c(c2)OCO3)c1OC | u | -10% | u | -45% | 23µM* | u
Fc1ccc(-[n+]2nc(Nc3ccccc3)sc2-c2c(Cl)cccc2Cl)cc1 | -23% | u | u | 11µM* | i | u
Cc1nc(N2CCN(C(=O)c3cccs3)CC2)c2c3c(sc2n1)CCCC3 | u | -30% | -23% | -4% | u | i
O=C(NCc1cccc(C(F)(F)F)c1)C1CCCN(c2ncccn2)C1 (centres undefined) | -18% | 1% | -23% | -7% | i | i
O=C(Nc1ncccc1O)c1ccc(S(=O)(=O)Nc2ccccc2)cc1 | 9.2µM* | 13µM* | -6% | -19% | 9.2µM* | 10µM*
CCOC(=O)N1CCN(c2ncc3c(n2)CC(c2ccc(OC)c(OC)c2)CC3=O)CC1 (centres undefined) | x | x | 1% | 6% | 4.1µM* | u
COc1ccc(/C=C\c2onc(C)c2S(=O)(=O)N2CCC(C(=O)Nc3ccc(Cl)cc3)CC2)cc1 | x | x | -17% | -22% | x | x
N#Cc1ccc(NC(=O)COC(=O)c2cccnc2Cl)cc1 | 12% | 0% | u | -6% | i | i
COc1cccc(-n2c(=O)c3sc4ccccc4c3n(CC(=O)Nc3ccccc3OC)c2=O)c1 | x | x | u | -18% | i | i
COc1ccc(C(C#N)N2N=C(C)CC2c2ccccc2)cc1 (centres undefined) | 12% | -1% | 22% | 1% | i | i
CCCCNC(=O)c1sc(=S)n(-c2ccccc2OC)c1N | 2% | 3% | -5% | -2% | 21µM* | i
CCSc1nnc(SCC(=O)NC2CCCCC2)s1 | -7% | 2% | -10% | 2µM* | i | u
Cc1cc(-c2ccc(S(=O)(=O)Nc3ccc(Br)c(C)c3)s2)on1 | x | x | 13µM* | -51% | i | i
COc1c(Cl)cc(Cl)cc1/C=N/NC(=O)c1nnn(-c2nonc2N)c1CN1CCC(C)CC1 | -1% | 10% | -5% | -8% | u | i
COc1ccc(CCN(C(=O)C(F)(F)F)C(C(=O)NC2CCCC2)c2cccs2)cc1 (centres undefined) | u | 8.9µM* | u | -12% | u | i
SMILES | HT1080 IDH1KD tx | HT1080NT lethal | TGFb inhibitor | HepG2 tox | KB-V1 MDR tox | KB-3-1 tox
CCOC(=O)c1c(-c2ccc(-c3ccccc3)cc2)csc1NC(=O)CCN1CCOCC1 | u | u | u | -4% | i | u
CC1=C(C(=O)c2ccccc2)C(c2ccc(OC(F)F)cc2)NC(=S)N1 (centres undefined) | 15µM* | u | u | -7% | u | i
COc1ccccc1NC(C)C(=O)c1c(C)[nH]c2ccccc12 (centres undefined) | x | x | -21% | -10% | i | i
FC(F)Sc1ccc(NC(=S)NC(c2ccccc2)c2ccccc2)cc1 | u | u | 5.6µM* | 11µM* | u | u
CCOC(=O)c1c(NC(=O)C(=O)N/N=C/c2ccc(O)c(OC)c2)sc2c1CCCCC2 | 3% | -19% | 3% | -19% | u | i
Cc1cccnc1Nc1nc(-c2ccccc2)cs1 | -11% | -21% | u | -57% | i | i
CCCCn1c(SCC#N)nc2ccccc2c1=O | x | x | -24% | -18% | i | i
COC(=O)c1[nH]c2ccccc2c1NC(=O)CNC1CCCCC1 | 0% | 0% | -26% | -22% | 18µM* | i
Cc1ccc(NC2=CC(=O)C(=O)c3ccccc32)c(C)c1 | 1% | 6% | u | 5µM* | u | u
CN1CCN(c2ccc(NC(=O)c3ccc(-c4ccc(Br)cc4)o3)cc2)CC1 | 23µM* | 15µM* | u | 22µM* | u | u
COc1ccc(Br)c2c1-c1nc(NC(=O)c3ccc(F)cc3)sc1C2 | x | x | 3% | 7% | i | i
